In experiment [1] the target is Tyrosine-protein kinase Lck (Homo sapiens) (UniProt P06239). Particulars: at 10 µM.
Experiment [2] shares this target. The following applies: at 1 µM.
Experiment [3] shares this target. Particulars: at 10 µM. This is another data set of the same source.
The target in experiment [4] is Tyrosine-protein kinase Lyn (Homo sapiens) (UniProt P07948). The following applies: at 1 µM.
Experiment [5] shares this target. The following applies: at 10 µM.
Experiment [6] addresses Mitogen-activated protein kinase 3 (Homo sapiens) (UniProt P27361). Particulars: at 1 µM.
Experiment [7] has the same target. Particulars: at 10 µM.
For experiment [8], the target named is Mitogen-activated protein kinase 1 (Homo sapiens) (UniProt P28482). Particulars: at 1 µM.
Mitogen-activated protein kinase 1 (Homo sapiens), sequence (P28482 whole entry): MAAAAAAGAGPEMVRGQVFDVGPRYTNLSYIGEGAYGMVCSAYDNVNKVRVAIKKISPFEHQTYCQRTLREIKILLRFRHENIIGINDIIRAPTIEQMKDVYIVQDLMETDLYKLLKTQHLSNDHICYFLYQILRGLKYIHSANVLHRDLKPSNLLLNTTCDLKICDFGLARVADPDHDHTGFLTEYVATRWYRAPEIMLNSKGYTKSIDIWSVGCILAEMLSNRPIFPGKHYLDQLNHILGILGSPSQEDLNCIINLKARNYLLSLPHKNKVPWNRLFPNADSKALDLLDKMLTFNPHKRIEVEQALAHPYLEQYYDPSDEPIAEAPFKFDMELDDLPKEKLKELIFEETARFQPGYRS
The target is the same in experiment [9]. The following applies: at 10 µM.
Experiment [10] deals with MAP kinase-activated protein kinase 2 (Homo sapiens) (UniProt P49137). Particulars: at 1 µM.
MAP kinase-activated protein kinase 2 (Homo sapiens), sequence (P49137 whole entry, looked up): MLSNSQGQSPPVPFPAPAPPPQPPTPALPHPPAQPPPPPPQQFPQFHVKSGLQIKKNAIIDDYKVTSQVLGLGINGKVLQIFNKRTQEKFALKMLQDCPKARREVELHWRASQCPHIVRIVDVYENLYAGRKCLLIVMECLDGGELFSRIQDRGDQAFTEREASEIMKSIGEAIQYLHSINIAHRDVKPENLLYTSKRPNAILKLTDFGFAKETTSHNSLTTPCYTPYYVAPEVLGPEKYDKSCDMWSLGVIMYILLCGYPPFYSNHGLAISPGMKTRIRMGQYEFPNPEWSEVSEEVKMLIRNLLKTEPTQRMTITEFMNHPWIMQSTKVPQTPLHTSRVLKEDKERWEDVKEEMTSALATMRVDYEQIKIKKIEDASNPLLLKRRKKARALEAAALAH
Experiment [11] has the same target. Particulars: at 10 µM.
The target in experiment [12] is MAP kinase-activated protein kinase 3 (Homo sapiens) (UniProt Q16644). The following applies: at 10 µM.
MAP kinase-activated protein kinase 3 (Homo sapiens), sequence (Q16644 whole entry, looked up): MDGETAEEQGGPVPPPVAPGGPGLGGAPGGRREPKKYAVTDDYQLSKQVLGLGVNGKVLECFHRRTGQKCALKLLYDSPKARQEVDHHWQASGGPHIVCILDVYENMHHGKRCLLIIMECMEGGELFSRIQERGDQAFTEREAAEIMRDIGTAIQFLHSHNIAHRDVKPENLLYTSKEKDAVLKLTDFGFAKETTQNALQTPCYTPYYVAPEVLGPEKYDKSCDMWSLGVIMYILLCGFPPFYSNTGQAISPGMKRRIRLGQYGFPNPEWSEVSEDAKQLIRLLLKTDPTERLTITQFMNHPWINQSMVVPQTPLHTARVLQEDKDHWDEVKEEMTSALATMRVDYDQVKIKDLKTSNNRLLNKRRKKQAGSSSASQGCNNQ
Experiment [13] has as its target Serine/threonine-protein kinase MARK1 (Homo sapiens) (UniProt Q9P0L2). The following applies: at 10 µM.
The target in experiment [14] is Dual specificity mitogen-activated protein kinase kinase 1 (Homo sapiens) (UniProt Q02750). Particulars: at 1 µM.
Dual specificity mitogen-activated protein kinase kinase 1 (Homo sapiens), sequence (Q02750 whole entry): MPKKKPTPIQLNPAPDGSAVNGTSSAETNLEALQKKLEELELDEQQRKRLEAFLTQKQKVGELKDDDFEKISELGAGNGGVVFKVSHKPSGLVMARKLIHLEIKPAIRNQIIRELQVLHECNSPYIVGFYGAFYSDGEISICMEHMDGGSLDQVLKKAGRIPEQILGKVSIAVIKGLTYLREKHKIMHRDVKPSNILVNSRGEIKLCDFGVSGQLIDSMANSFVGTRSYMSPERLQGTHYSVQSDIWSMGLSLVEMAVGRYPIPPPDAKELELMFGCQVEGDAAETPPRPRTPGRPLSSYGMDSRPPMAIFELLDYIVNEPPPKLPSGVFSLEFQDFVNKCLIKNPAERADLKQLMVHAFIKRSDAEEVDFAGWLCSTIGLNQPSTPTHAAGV
Experiment [15] shares this target. Particulars: at 10 µM.
The target in experiment [16] is Maternal embryonic leucine zipper kinase (Homo sapiens) (UniProt Q14680). Particulars: at 10 µM.
Maternal embryonic leucine zipper kinase (Homo sapiens), sequence (Q14680 whole entry, looked up): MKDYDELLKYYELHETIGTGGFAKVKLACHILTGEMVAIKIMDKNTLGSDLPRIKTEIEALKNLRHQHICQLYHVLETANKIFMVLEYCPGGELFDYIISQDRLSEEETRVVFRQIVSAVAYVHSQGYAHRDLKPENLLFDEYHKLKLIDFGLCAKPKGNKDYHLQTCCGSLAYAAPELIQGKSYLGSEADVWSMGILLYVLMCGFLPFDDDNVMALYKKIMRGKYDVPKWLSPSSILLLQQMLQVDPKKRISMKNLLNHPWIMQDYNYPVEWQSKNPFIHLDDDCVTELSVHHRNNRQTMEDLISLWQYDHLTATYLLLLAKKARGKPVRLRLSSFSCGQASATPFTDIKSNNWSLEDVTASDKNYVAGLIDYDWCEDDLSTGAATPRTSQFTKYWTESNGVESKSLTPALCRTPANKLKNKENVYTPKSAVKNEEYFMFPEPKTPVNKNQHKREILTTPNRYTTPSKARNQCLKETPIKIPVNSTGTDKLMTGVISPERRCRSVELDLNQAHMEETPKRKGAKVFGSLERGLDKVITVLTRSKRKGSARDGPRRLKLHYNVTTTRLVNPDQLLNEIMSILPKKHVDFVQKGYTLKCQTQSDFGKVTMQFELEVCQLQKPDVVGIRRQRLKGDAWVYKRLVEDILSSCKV
Experiment [17] has as its target Misshapen-like kinase 1 (Homo sapiens) (UniProt Q8N4C8). The following applies: at 10 µM.
Experiment [18] concerns the target Maternal embryonic leucine zipper kinase (Homo sapiens) (UniProt Q14680). Particulars: at 1 µM.
The target in experiment [19] is Serine/threonine-protein kinase MARK1 (Homo sapiens) (UniProt Q9P0L2). Particulars: at 1 µM.
The target of experiment [20] is Misshapen-like kinase 1 (Homo sapiens) (UniProt Q8N4C8). Particulars: at 1 µM.
Misshapen-like kinase 1 (Homo sapiens), sequence (Q8N4C8 whole entry, looked up): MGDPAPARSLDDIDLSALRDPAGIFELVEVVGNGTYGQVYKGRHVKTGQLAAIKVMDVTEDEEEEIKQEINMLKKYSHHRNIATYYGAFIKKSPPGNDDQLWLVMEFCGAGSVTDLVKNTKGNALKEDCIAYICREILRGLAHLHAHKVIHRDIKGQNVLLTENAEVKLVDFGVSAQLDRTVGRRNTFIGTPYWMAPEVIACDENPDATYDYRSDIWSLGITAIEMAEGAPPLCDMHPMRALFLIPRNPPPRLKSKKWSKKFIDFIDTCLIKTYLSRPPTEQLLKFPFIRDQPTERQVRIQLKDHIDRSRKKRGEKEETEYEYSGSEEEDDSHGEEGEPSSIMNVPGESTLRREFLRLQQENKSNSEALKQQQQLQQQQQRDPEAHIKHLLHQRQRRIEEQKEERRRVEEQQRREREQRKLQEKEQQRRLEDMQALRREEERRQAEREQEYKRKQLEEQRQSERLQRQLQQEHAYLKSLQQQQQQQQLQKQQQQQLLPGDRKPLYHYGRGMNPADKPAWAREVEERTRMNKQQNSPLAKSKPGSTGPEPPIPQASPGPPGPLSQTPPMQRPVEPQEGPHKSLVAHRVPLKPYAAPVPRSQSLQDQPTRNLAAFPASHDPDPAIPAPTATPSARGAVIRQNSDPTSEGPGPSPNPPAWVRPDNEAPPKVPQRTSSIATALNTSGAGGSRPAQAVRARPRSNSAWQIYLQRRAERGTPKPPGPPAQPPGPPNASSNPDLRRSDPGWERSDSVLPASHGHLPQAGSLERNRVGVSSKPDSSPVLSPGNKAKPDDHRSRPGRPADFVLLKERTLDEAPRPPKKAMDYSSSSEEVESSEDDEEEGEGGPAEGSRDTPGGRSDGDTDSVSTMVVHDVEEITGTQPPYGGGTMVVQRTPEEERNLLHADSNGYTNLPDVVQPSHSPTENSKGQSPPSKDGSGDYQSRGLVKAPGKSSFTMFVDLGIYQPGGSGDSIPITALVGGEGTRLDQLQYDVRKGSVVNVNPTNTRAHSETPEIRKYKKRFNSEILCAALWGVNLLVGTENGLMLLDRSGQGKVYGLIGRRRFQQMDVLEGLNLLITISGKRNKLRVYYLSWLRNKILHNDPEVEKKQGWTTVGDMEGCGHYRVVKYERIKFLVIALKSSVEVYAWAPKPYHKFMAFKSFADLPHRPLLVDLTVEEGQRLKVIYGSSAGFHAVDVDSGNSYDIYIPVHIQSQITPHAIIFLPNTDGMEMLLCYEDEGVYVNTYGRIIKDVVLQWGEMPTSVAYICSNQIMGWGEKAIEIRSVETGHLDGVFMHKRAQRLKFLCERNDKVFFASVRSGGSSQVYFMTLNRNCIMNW

Mitogen-activated protein kinase 3 (Homo sapiens), sequence (P27361 whole entry): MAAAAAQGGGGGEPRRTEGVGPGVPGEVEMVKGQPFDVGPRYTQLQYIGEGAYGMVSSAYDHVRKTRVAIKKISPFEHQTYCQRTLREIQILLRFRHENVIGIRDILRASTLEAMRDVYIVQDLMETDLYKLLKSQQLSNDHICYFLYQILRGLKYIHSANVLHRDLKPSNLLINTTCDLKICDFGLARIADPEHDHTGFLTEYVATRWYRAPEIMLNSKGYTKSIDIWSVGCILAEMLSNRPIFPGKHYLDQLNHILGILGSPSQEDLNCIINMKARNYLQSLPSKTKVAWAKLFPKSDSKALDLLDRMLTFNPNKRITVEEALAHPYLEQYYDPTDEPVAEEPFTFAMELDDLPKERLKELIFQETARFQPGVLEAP
Tyrosine-protein kinase Lyn (Homo sapiens), sequence (P07948 2-512 limits assumed): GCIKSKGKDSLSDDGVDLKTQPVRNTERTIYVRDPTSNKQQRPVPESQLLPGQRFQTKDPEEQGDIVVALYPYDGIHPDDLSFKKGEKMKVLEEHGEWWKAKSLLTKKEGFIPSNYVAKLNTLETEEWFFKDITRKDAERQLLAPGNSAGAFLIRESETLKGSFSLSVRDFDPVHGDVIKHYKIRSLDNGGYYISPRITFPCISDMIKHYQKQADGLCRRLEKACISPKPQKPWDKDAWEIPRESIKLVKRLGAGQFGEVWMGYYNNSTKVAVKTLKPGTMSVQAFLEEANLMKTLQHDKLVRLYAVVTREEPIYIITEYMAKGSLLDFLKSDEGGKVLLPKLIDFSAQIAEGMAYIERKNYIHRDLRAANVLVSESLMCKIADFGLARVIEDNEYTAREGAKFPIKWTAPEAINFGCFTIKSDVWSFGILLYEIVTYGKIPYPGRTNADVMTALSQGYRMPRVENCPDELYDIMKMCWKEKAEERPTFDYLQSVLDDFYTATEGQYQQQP
Tyrosine-protein kinase Lck (Homo sapiens), sequence (P06239 2-509 limits assumed): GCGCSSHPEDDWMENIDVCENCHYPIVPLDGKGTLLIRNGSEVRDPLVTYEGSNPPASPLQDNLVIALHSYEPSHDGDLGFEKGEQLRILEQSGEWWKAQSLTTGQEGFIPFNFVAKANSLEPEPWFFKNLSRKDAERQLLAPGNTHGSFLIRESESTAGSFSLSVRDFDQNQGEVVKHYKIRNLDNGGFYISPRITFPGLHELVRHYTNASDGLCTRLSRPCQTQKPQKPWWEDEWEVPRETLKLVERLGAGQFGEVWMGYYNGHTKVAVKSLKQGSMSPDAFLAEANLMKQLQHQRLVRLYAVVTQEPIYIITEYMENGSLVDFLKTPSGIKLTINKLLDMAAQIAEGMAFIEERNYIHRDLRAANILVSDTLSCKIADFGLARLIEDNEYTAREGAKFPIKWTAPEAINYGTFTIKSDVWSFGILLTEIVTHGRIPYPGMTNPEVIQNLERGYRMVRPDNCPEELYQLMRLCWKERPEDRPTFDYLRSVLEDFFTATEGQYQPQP

Take `Nc1ncnc2[nH]nc(Nc3ccc(F)cc3)c12`: the residual activity turned out to be 14% in experiment [1]; 31% in experiment [2]; 19% in experiment [3]; 19% in [4]; 3% in [5]; 90% in experiment [6]. Also, the residual activity was found to be 43% in [7]; 101% in [8]; 67% in experiment [9]; 75% in experiment [10]; 95% in [11]; 112% in experiment [12]. For the same compound, the residual activity in experiment [13] turned out to be 69%; in experiment [14], 60%; in experiment [15] it was 23%; in experiment [16] it was 51%; in [17], 48%.
`COc1cc2ncnc(Nc3cccc(Cl)c3)c2cc1OC`: the residual activity in experiment [1] was 12%; in experiment [2] it was 49%; in experiment [3] it was 15%; in [4], 10%; in [5] it was 1%; in experiment [7], 65%. Besides, the residual activity amounted to 101% in experiment [8]; 80% in [9]; 108% in experiment [10]; 105% in experiment [11]; 65% in experiment [12]; 83% in experiment [13]. The residual activity is 114% in experiment [14]; 71% in experiment [15]; 89% in experiment [18]; 59% in experiment [16]; 76% in experiment [17].
For the compound `COc1ccc2c(c1)c(C1=C(c3c[nH]c4ccccc34)C(=O)NC1=O)cn2CCCN(C)C`, the residual activity in experiment [1] was found to be 25%; in [2], 65%; in experiment [3], 27%; in [4] it was 63%; in [5], 13%; in [6] it was 104%. Further, the residual activity in experiment [7] came to 82%; in [8], 114%; in experiment [12] it was 135%; in experiment [19], 75%; in [13], 53%; in [14], 102%. Also, the residual activity in experiment [15] stood at 75%; in experiment [18], 54%; in [16], 26%; in [17], 61%.
On to `COc1cc2nccc(Oc3ccc(NC(=S)NC(=O)c4ccccc4C)cc3)c2cc1OC`, for which the residual activity is -1% in experiment [1]; 0% in experiment [2]; 0% in [3]; 0% in experiment [4]; 0% in [5]; 83% in [6]. Also, the residual activity in experiment [7] turned out to be 82%; in [8] it was 93%; in experiment [9] it was 87%; in [10], 73%; in experiment [11] it was 66%; in [12], 56%. Besides, the residual activity in experiment [19] was found to be 81%; in experiment [13], 75%; in experiment [14], 86%; in [15] it was 68%; in experiment [18], 98%; in experiment [16], 84%. Besides, the results for the residual activity in experiment [20] and in experiment [17] were 77% and 69%, respectively.
As to `O=c1cc(N2CCOCC2)oc2c1ccc1ccccc12`, the residual activity in [1] came to 101%; in experiment [2] it was 89%; in [3], 88%; in [4] it was 103%; in experiment [5], 90%; in experiment [6] it was 101%. Besides, the residual activity was determined as 80% in experiment [7]; 103% in experiment [8]; 106% in [9]; 100% in experiment [10]; 87% in [11]; 109% in experiment [12]. Also, the residual activity in experiment [19] was found to be 93%; in experiment [13] it was 89%; in experiment [15], 92%; in experiment [18], 92%; in [16], 91%; in [20], 102%. Further, the residual activity in [17] was 110%.
For `O=c1c(-c2ccc(F)cc2)c(-c2ccncc2)[nH]n1-c1ccc(Cl)cc1`, the residual activity in experiment [4] was 75%; in experiment [5], 38%; in experiment [7], 66%; in experiment [8] it was 122%; in experiment [15], 102%; in experiment [17], 55%.
Take `Oc1cccc(-c2nc(N3CCOCC3)c3oc4ncccc4c3n2)c1`: the residual activity was 99% in experiment [4]; 57% in experiment [5]; 83% in [6]; 87% in experiment [7]; 122% in experiment [8]; 119% in experiment [9]. In addition, the residual activity in experiment [10] stood at 81%; in experiment [18] it was 74%; in [16], 88%.
With `O=C(Nc1nc2ccccc2n1CCN1CCOCC1)c1cccc([N+](=O)[O-])c1`, the residual activity was found to be 87% in experiment [5]; 84% in [12]; 80% in [19]; 81% in experiment [13]; 66% in [14]; 81% in [15]. The residual activity in experiment [18] was determined as 65%; in [16], 45%.
On to `Nc1nccc(-c2c(-c3ccc(F)cc3)ncn2C2CCNCC2)n1`, for which the residual activity in [4] turned out to be 50%; in experiment [5], 6%; in [7] it was 35%; in experiment [15] it was 119%; in [18] it was 71%; in [16], 27%.
Consider `O=c1cc(N2CCOCC2)oc2c(-c3ccccc3)cccc12`, for which the residual activity was found to be 74% in experiment [5], 78% in experiment [6], 73% in [7] and 72% in [16].
`Fc1ccc(-c2nc3n(c2-c2ccncc2)CCS3)cc1`: the residual activity in [3] is 75%; in experiment [4], 98%; in experiment [5] it was 74%; in [6], 138%; in experiment [7], 92%; in experiment [12] it was 100%. The residual activity in experiment [18] came to 89%; in experiment [16], 82%; in [20], 96%; in [17], 67%.
`NC(=O)Nc1sc(-c2ccc(F)cc2)cc1C(N)=O`: the residual activity in [4] was 16%; in [5], 1%; in experiment [6], 80%; in experiment [8] it was 108%; in experiment [9] it was 67%; in experiment [10] it was 92%. In addition, the residual activity stood at 83% in experiment [11]; 86% in [12]; 57% in experiment [19]; 17% in [13]; 44% in experiment [14]; 34% in [15]. Also, the residual activity in [18] was 72%; in experiment [16] it was 24%; in experiment [20], 81%; in [17] it was 47%.
Regarding `Cc1cc(C)c(/C=C2\C(=O)Nc3ccccc32)[nH]1`, the residual activity in experiment [4] stood at 46%; in experiment [5], 8%; in [8], 98%; in experiment [9], 101%; in experiment [10], 100%; in experiment [11], 103%. For the same compound, the residual activity in experiment [12] is 101%; in experiment [19], 65%; in [13], 20%; in experiment [14], 41%; in experiment [15], 31%; in experiment [20], 71%. The residual activity in [17] was 58%.
As for `CCOc1nc(NC(=O)Cc2cc(OC)ccc2OC)cc(N)c1C#N`, the residual activity in experiment [4] worked out at 69%; in experiment [5], 59%.
As for `CN([C@@H](Cc1ccc(OS(=O)(=O)c2cccc3cnccc23)cc1)C(=O)N1CCN(c2ccccc2)CC1)S(=O)(=O)c1cccc2cnccc12`, the residual activity amounted to 113% in experiment [2]; 78% in experiment [4]; 59% in [5]; 78% in experiment [12]; 99% in [19]; 98% in experiment [13].
With `O=S(=O)(c1cccc2cnccc12)N1CCCNCC1`, the residual activity in [4] is 83%; in experiment [9], 80%; in experiment [18], 75%; in experiment [16] it was 16%.
Turning to `O=C1Cc2c([nH]c3ccc(Br)cc23)-c2ccccc2N1`, the residual activity in experiment [4] stood at 10%; in experiment [5], 1%; in [12] it was 89%; in experiment [19], 51%; in experiment [13], 12%; in experiment [15], 82%. The residual activity in [18] was found to be 89%; in experiment [16], 68%.
`O=C(Nc1ccc(Cl)cc1)c1ccccc1NCc1ccncc1`: the residual activity in experiment [4] stood at 30%; in [5], 2%; in experiment [6], 77%; in experiment [7], 80%; in [18], 75%.
For `COc1ccc(Cl)cc1NC(=O)Nc1cc(C)nc2ccccc12`, the residual activity in experiment [4] worked out at 89%; in experiment [5] it was 87%; in experiment [10], 80%; in experiment [19], 86%; in [13] it was 77%; in experiment [14], 75%. For the same compound, the values for the residual activity in [15], in [18] and in experiment [16] were 86%, 88% and 89%, respectively.

For the origin of these results see ChEMBL document CHEMBL2218924, “A broad activity screen in support of a chemogenomic map for kinase signalling research and drug discovery” (Biochem J, 2013).
